Here are results for twelve compounds from PubChem BioAssay AID1745851 (National Center for Advancing Translational Sciences (NCATS), 2022).

This is one part of the list. Entries that show only a call come without a potency. Records with an inconclusive call do not appear. The source made the active and inactive calls. The call rests on the fitted dose curve; in most records, active means well fitted inhibition curve with a large enough effect; inconclusive means small, poorly fitted or top-dose-only effect; inactive means flat fitted curve, though single readings scatter.

The assay in a line: Counterscreen for Target Class Profiling of Small Molecule Inhibitors of Methyltransferases. Conditions: MTase-Glo coupled enzymes, SAH conversion luminescence, no MTase; series mostly up to 57.3 µM. The source says:
PI: Matthew D. Hall Ph.D. and Quinlin M. Hanson Ph.D. National Center for Advancing Translational Sciences (NCATS) National Institute of Health (NIH) Rockville, MD Target class profiling (TCP) is a chemical biology approach amenable to investigating understudied biological targets. TCP is achieved by developing a generalizable assay platform and applying it to screen a curated set of compound libraries against representative members of a target class. Small molecule methyltransferases (SMMTase) are a subclass of methyltransferase that act on metabolites to modulate signaling pathways, metabolize xenobiotics, or balance the available methyl pool. We screened four curated libraries totaling 27,574 unique compounds against the SMMTases nicotinamide N-methyltransferase (NNMT), phenylethanolamine N-methyltransferase (PNMT), histamine N-methyltransferase (HNMT), glycine N-methyltransferase (GNMT), catechol O-methyltransferase (COMT), and guanidinoacetate N-methyltransferase (GAMT). The data generated by this TCP can be leveraged for informed tool molecule development. For example, in the associated publication we identified a chemotype of HNMT-selective inhibitors. Additionally, we identified a putative SMMTase-selective inhibitor with potential as a tool molecule for studying broader methyltransferase biology. High-through put screening assays were developed at the National Center for Advancing Translational Science (NCATS) for the enzymes NNMT, PNMT, HNMT, GNMT, COMT, and GAMT. Enzymatic activity was measured as a function of SAM cofactor conversion using the MTase Glo kit (Promega) for all enzymes. All assays were performed in 1536-well format with substrates and SAM concentrations at KM values. Enzyme concentration and assay timing were optimized for 10-20% SAM conversion. Initial screening of 27,574 compounds was done as single-point assays using the highest compound concentration (40 uM). 1,434 compounds were identified as hits (at least 50% inhibition) under these conditions. These compounds were replated in 11-point dose response and assayed against NNMT, PNMT, HNMT, GNMT, COMT, GAMT, and a counter-assay. The IC50 and efficacy (maximal response) values were determined for each dose-response curve. These values are also accounted for in the area under the curve (AUC) values.
PROTOCOL TABLE (as described by Inglese J, Shamu CE and Guy RK. 2007) SEQUENCE No. (e.g., 1, 2, 3, etc.); PARAMETER (e.g., Cells, Incubation, Reagent, etc.); VALUE; DESCRIPTION. 1; Reagent; 3 uL; SAH (16 uM) in reaction buffer, columns 1-48. 2; Reagent; 1 uL; SAM (4x) in reaction buffer, columns 1-48. 3; Controls; 23 nL; DMSO in column 4; sinefungin in DMSO (0 uM - 40 uM) in 7-point 1:2 dilution series (n = 2) in column 2. 4; Compounds; 23 nL; Columns 5-48. 5; Time; 20 min; Incubation. 6; Reagent; 1 uL; MTase-Glo reagent (5X), columns 1-48. 7; Time; 30 min; Incubation. 8; Reagent; 5 uL; MTase-Glo Detection reagent, columns 1-48. 9; Time; 30 min; Incubation. 10; Detection; Luminescence; ViewLux uHTS Microplate Imager (PerkinElmer). NOTES (numbers refer to Sequence numbers above) 1, 2. White Medium Binding 1536-well plates (white, flat bottom, medium binding Cat# AWK010000A, Aurora Microplates, Scottsdale, AZ); Reaction buffer: 50 mM Tris, pH 8.0, 3 mM MgCl2, 1 mM EDTA, 50 mM NaCl, 1 mM DTT, and 0.1 mg/mL BSA; refer to tables 2 and S1 for specific reagent concentrations. 3, 4. Pintool transfer 5, 7, 9. Room temperature 5. Final reaction conditions: 1 uM SAH, 4 uM SAM, 50 mM Tris, pH 8.0, 3 mM MgCl2, 1 mM EDTA, 50 mM NaCl, 1 mM DTT, and 0.1 mg/mL BSA. 7. Conversion of SAH to ADP; MTase Glo Kit (Promega, Madison, WI). 9. Conversion of ADP to ATP and detection by UltraGlo luciferase; MTase Glo Kit (Promega, Madison, WI). 10. Settings: 20 s exposure, 1X binning, high gain, medium speed. REFERENCES: Inglese J, Shamu CE and Guy RK, Reporting data from high throughput screening of small molecule libraries, Nature Chemical Biology, 2007, 3(8): 438-441. doi.org/10.1038/nchembio0807-438. […]
Regarding `CCCc1sc(NC(=O)C[C@H]2NC(=O)c3ccccc3NC2=O)nc1C(=O)OC`, the Potency entry is “inactive”.

Regarding `CCOc1ccccc1CN1CCC(Cc2nc(-c3cccnc3)n[nH]2)C1` (configuration not stated), the Potency result is “inactive”.

Consider `COc1ccc(-c2nc3ccncc3[nH]2)cc1`, for which the Potency result is “inactive”.

Consider `COc1ccccc1-c1[nH]nc2ncc(C(=O)N3CCN(Cc4ccccc4)CC3)nc12`, for which the Potency entry was “inactive”.

In the case of `CC1(C)[C@H](Cc2cc(-c3ccccc3)on2)C[C@@H]1NCC1CC1`, the Potency result is “inactive”.

Turning to `CC(C)CCN1CC2(CCCN(C(=O)c3ccn(C)c(=O)c3)C2)CCC1=O` (configuration not stated), the Potency entry was “inactive”.

`O=C(Nc1ccc2ncnc(N3CCCCC3)c2c1)C1CCCCC1`: the Potency is 9.61 µM (active).

For `CC(C)c1nccn1CCCNc1nc(-c2ccncc2)nc2c1cnn2C`, the Potency entry is “inactive”.

With `Cc1cnc(C2CCC2)n1C1CCN(C(=O)CCC2CCCC2)CC1`, the Potency result was “inactive”.

`Cn1ccc(Nc2cc3c(cn2)CN(CCc2ccccc2)CCN3)n1`: the Potency entry was “inactive”.

For `COc1cc2c(cc1O)NC(=O)CC2c1cn[nH]c1-c1cc(C)ccc1C` (configuration not stated), the Potency result was “inactive”.

In the case of `CCCS(=O)(=O)N1CCCC(Cn2c(C)nc3cccnc32)C1` (configuration not stated), the Potency entry was “inactive”.
